Test results: the supplement of paper PMC7380943
± gives the standard deviation of the averaged measurements.

Key:
[1] = tested on: CLZ3 (HCA2 human fibroblast dual HR-NHEJ reporter); test: NHEJ repair efficiency (GFP+ cells) relative to control (log10 fold); higher = more non-homologous end joining; settings: 5 µM; doxycycline 0.5 ug/mL
[2] = tested on: CLZ3 (HCA2 human fibroblast dual HR-NHEJ reporter); test: HR repair efficiency (tdTomato+ cells) relative to control (log10 fold); higher = more homologous recombination; settings: 5 µM; doxycycline 0.5 ug/mL
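For HR repair efficiency (tdTomato+ cells) relative to control in this document: compound given one day before doxycycline, which switches on I-SceI endonuclease expression to create double-strand breaks within the integrated reporter.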
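For NHEJ repair efficiency (GFP+ cells) relative to control in this document: compound given one day ahead of doxycycline, which switches on I-SceI endonuclease to cut the chromosomally integrated reporter and create DSBs.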

CC(C)=CCC[C@](C)(O[C@@H]1O[C@H](CO)[C@@H](O)[C@H](O)[C@H]1O)[C@H]1CC[C@]2(C)[C@@H]1[C@H](O)C[C@@H]1[C@@]3(C)CC[C@H](O[C@@H]4O[C@H](CO)[C@@H](O)[C@H](O)[C@H]4O[C@@H]4O[C@H](CO)[C@@H](O)[C@H](O)[C@H]4O)C(C)(C)[C@@H]3CC[C@]12C [Ginsenoside Rd]
NHEJ repair efficiency (log10) [1]: 0.0871
HR repair efficiency (log10) [2]: 0.0615

CC1(C)[C@H](OC(=O)c2ccccc2)CC[C@]2(C)C3=C([C@@H](O)C[C@@H]12)[C@@]1(C)CC[C@@]2(C)CC[C@@](C)(COC(=O)c4ccccc4)C[C@H]2[C@]1(C)CC3 [3,29-Dibenzoyl Rarounitriol]
NHEJ repair efficiency (log10) [1]: -0.00463
HR repair efficiency (log10) [2]: 0.103

COc1cc([C@H]2OC[C@H]3[C@@H]2CO[C@@H]3c2ccc(O[C@@H]3O[C@H](CO)[C@@H](O)[C@H](O)[C@H]3O)c(OC)c2)ccc1O[C@@H]1O[C@H](CO)[C@@H](O)[C@H](O)[C@H]1O [PinoresinolDiglucoside]
NHEJ repair efficiency (log10) [1]: -0.0902
HR repair efficiency (log10) [2]: -0.138

O=C1C[C@@H](c2ccc(O)cc2)Oc2cc(O)ccc21 [Liquiritigenin]
NHEJ repair efficiency (log10) [1]: 0.037
HR repair efficiency (log10) [2]: 0.142

CC[C@@H]1[C@H]2CCCCN3[C@H]2[C@H](C[C@H]3[C@@H]2C[C@H](C)C(=O)O2)[C@@H]2[C@H]1OC(=O)[C@H]2C [Tuberostemonine]
NHEJ repair efficiency (log10) [1]: 0.233
HR repair efficiency (log10) [2]: -0.0247

C[C@@H]1O[C@@H](O[C@H]2C(=O)c3c(O)cc(O)cc3O[C@@H]2c2ccc(O)c(O)c2)[C@H](O)[C@H](O)[C@H]1O [Astilbin]
NHEJ repair efficiency (log10) [1]: 0.0148
HR repair efficiency (log10) [2]: 0.109

O=C1/C(=C2\Nc3ccccc3C2=O)Nc2ccccc21 [Indigo]
NHEJ repair efficiency (log10) [1]: -0.108
HR repair efficiency (log10) [2]: -0.0903

C/C=C\c1ccc(OC)cc1 [cis-Anethol]
NHEJ repair efficiency (log10) [1]: 0.133
HR repair efficiency (log10) [2]: 0.0605

C=C1CCC[C@]2(C)C=C3OC(=O)C(C)=C3C[C@@H]12 [Atractylenolide I]
NHEJ repair efficiency (log10) [1]: 0.0524
HR repair efficiency (log10) [2]: 0.0435

OCC1=C[C@@H](O)[C@@H]2C=CO[C@@H](O[C@@H]3O[C@H](CO)[C@@H](O)[C@H](O)[C@H]3O)[C@H]12 [Aucubin]
NHEJ repair efficiency (log10) [1]: 0.0297
HR repair efficiency (log10) [2]: 0.121

COc1cc(O)c2c(=O)c(-c3ccc(O)cc3)coc2c1 [Prunusetin]
NHEJ repair efficiency (log10) [1]: -0.0809
HR repair efficiency (log10) [2]: -0.16

C/C=C(/C)C(=O)O[C@@H]1[C@H](OC(C)=O)c2c(ccc3ccc(=O)oc23)OC1(C)C [Praeruptorin A]
NHEJ repair efficiency (log10) [1]: -0.00436
HR repair efficiency (log10) [2]: -0.0186

CC(C)(O)[C@@H]1CC[C@](C)([C@H]2[C@@H](O)C[C@@]3(C)[C@@H]4C[C@H](O)[C@H]5C(C)(C)[C@@H](O)CC[C@@]56C[C@@]46CC[C@]23C)O1 [Cycloastragenol]
NHEJ repair efficiency (log10) [1]: -0.045
HR repair efficiency (log10) [2]: 0.136

COc1ccc([C@@H]2CC(=O)c3c(O)cc(O[C@@H]4O[C@H](CO[C@@H]5O[C@@H](C)[C@H](O)[C@@H](O)[C@H]5O)[C@@H](O)[C@H](O)[C@H]4O)cc3O2)cc1O [Hesperidin]
NHEJ repair efficiency (log10) [1]: 0.196
HR repair efficiency (log10) [2]: 0.258

C=C(CC[C@@H](C(=O)O)[C@H]1[C@H](O)C[C@@]2(C)C3=C(CC[C@]12C)[C@@]1(C)CC[C@H](OC(C)=O)C(C)(C)[C@@H]1CC3)C(C)C [Pachymic Acid]
NHEJ repair efficiency (log10) [1]: -0.118
HR repair efficiency (log10) [2]: 0.0591

O=c1oc2c(O)c(O)cc3c(=O)oc4c(O)c(O)cc1c4c23 [Ellagic Acid]
NHEJ repair efficiency (log10) [1]: -0.0512
HR repair efficiency (log10) [2]: -0.174

COc1cc([C@H]2OC[C@H]3[C@@H]2CO[C@H]3c2ccc(OC)c(OC)c2)ccc1O [Phillygenin]
NHEJ repair efficiency (log10) [1]: 0.129
HR repair efficiency (log10) [2]: 0.116

COc1c(O[C@@H]2O[C@H](CO)[C@@H](O)[C@H](O)[C@H]2O)cc2oc(-c3ccc(O)cc3)cc(=O)c2c1O [Homoplantaginin]
NHEJ repair efficiency (log10) [1]: 0.0189 ± 0.062
HR repair efficiency (log10) [2]: 0.0763 ± 0.07

CC(CCC(OC1OC(CO)C(O)C(O)C1OC1OC(CO)C(O)C(O)C1O)C(C)(C)O)C1CCC2(C)C3CC=C4C(CCC(OC5OC(COC6OC(CO)C(O)C(O)C6O)C(O)C(O)C5O)C4(C)C)C3(C)C(O)CC12C (centres undefined) [Mogroside IV]
NHEJ repair efficiency (log10) [1]: 0.0766
HR repair efficiency (log10) [2]: 0.171

COc1ccc(CCC(=O)c2c(O)cc(OC3OC(CO)C(O)C(O)C3OC3OC(C)C(O)C(O)C3O)cc2O)cc1O (centres undefined) [Neosperidin Dihydrochalcone]
NHEJ repair efficiency (log10) [1]: -0.0639
HR repair efficiency (log10) [2]: 0.0209

C=CC1=C(C)/C(=C/c2[nH]c(Cc3[nH]c(/C=C4\NC(=O)C(C)=C4C=C)c(C)c3CCC(=O)O)c(CCC(=O)O)c2C)NC1=O [Bilirubin]
NHEJ repair efficiency (log10) [1]: -0.0874
HR repair efficiency (log10) [2]: -0.0828

COc1ccc(-c2cc(=O)c3c(OC)c(OC)c(OC)c(OC)c3o2)cc1 [Tangeretin]
NHEJ repair efficiency (log10) [1]: -0.13
HR repair efficiency (log10) [2]: -0.0674

C[C@@]12C[C@@]3(O)O[C@@H](O1)[C@]1(COC(=O)c4ccc(O)cc4)[C@@H]3C[C@]12O[C@@H]1O[C@H](CO)[C@@H](O)[C@H](O)[C@H]1O [Oxypaeoniflorin]
NHEJ repair efficiency (log10) [1]: 0.00873
HR repair efficiency (log10) [2]: 0.0237

O=C1c2c(O)cc(O)cc2OC(c2ccc(O)c(O)c2)C1O (centres undefined) [Taxifolin]
NHEJ repair efficiency (log10) [1]: -0.132
HR repair efficiency (log10) [2]: -0.0702

CC1(C)CC[C@]2(C(=O)O[C@@H]3O[C@H](CO[C@@H]4O[C@H](CO)[C@@H](O)[C@H](O)[C@H]4O)[C@@H](O)[C@H](O)[C@H]3O)CC[C@]3(C)C(=CC[C@@H]4[C@@]5(C)CC[C@H](O[C@@H]6OC[C@H](O)[C@H](O)[C@H]6O)[C@@](C)(CO)[C@@H]5CC[C@]43C)[C@@H]2C1 [Akebiasaponin D]
NHEJ repair efficiency (log10) [1]: 0.328
HR repair efficiency (log10) [2]: -0.29

COc1c(O[C@@H]2O[C@H](CO)[C@@H](O)[C@H](O)[C@H]2O)cc2occ(-c3ccc(O)cc3)c(=O)c2c1O [Tectoridin]
NHEJ repair efficiency (log10) [1]: 0.116
HR repair efficiency (log10) [2]: 0.192

Cc1c(S(=O)(=O)O)oc2c1C(=O)C(=O)c1c-2ccc2c1CCCC2(C)C [Tanshinone Iia Sodium Sulfonate]
NHEJ repair efficiency (log10) [1]: 0.0248
HR repair efficiency (log10) [2]: 0.126

CC(CC(=O)C[C@@H](C)[C@H]1CC(=O)[C@@]2(C)C3=C(C(=O)C[C@]12C)[C@@]1(C)CC[C@H](O)C(C)(C)[C@@H]1C[C@@H]3O)C(=O)O (some centres undefined) [Ganoderic Acid B]
NHEJ repair efficiency (log10) [1]: 0.0835
HR repair efficiency (log10) [2]: 0.0793

CC(C)=CCC/C(C)=C/C=C/C(C)=C/C=C/C(C)=C/C=C/C=C(C)/C=C/C=C(C)/C=C/C=C(\C)CCC=C(C)C [Lycopene]
NHEJ repair efficiency (log10) [1]: -0.109
HR repair efficiency (log10) [2]: 0.0372

COc1cc2oc(=O)ccc2c(OC)c1O [Fraxinol]
NHEJ repair efficiency (log10) [1]: 0.0138
HR repair efficiency (log10) [2]: 0.0872

CC(C)(O)[C@H](O)COc1c2ccoc2cc2oc(=O)ccc12 [Oxypeucedanin Hydrate]
NHEJ repair efficiency (log10) [1]: -0.0248
HR repair efficiency (log10) [2]: 0.00711

COc1cc(C(=O)OCCCCNC(=N)N)cc(OC)c1O [Leonurine]
NHEJ repair efficiency (log10) [1]: -0.042
HR repair efficiency (log10) [2]: 0.0155

CC1CCC(C(C)C)C(O)C1 (centres undefined) [Menthol]
NHEJ repair efficiency (log10) [1]: 0.0621
HR repair efficiency (log10) [2]: -0.0345

O=C1O[C@H]2[C@@H]3OC(=O)c4cc(O)c(O)c(O)c4-c4c(O)c(O)c5oc(=O)c6c(c(O)c(O)c7oc(=O)c4c5c76)-c4c(cc(O)c(O)c4O)C(=O)OC[C@H]3OC(O)[C@@H]2OC(=O)c2cc(O)c(O)c(O)c2-c2c1cc(O)c(O)c2O (mixture of isomers) [Punicalagin]
NHEJ repair efficiency (log10) [1]: -0.0664
HR repair efficiency (log10) [2]: -0.254

O=C1C[C@@H](c2ccc(O[C@@H]3O[C@H](CO)[C@@H](O)[C@H](O)[C@H]3O)cc2)Oc2cc(O)ccc21 [Liquiritin]
NHEJ repair efficiency (log10) [1]: -0.084
HR repair efficiency (log10) [2]: -0.0906

COc1cc2c(cc1OC)[C@H]1[C@@H](C)c3ccc(OC)c(OC)c3CN1CC2 [Corydaline]
NHEJ repair efficiency (log10) [1]: -0.196
HR repair efficiency (log10) [2]: -0.191

CC[C@H](/C=C/[C@@H](C)[C@H]1CC[C@H]2[C@@H]3CC=C4C[C@@H](O)CC[C@]4(C)[C@H]3CC[C@]12C)C(C)C [Stigmasterol]
NHEJ repair efficiency (log10) [1]: -0.155
HR repair efficiency (log10) [2]: -0.14

O=C(O[C@@H]1Cc2c(O)cc(O)cc2O[C@@H]1c1ccc(O)c(O)c1)c1cc(O)c(O)c(O)c1 [Epicatechin Gallate]
NHEJ repair efficiency (log10) [1]: -0.236
HR repair efficiency (log10) [2]: -0.0859

C[C@@H]1O[C@@H](O[C@@H]2[C@H](O)[C@@H](O)[C@H](O[C@H]3CC[C@@]4(C)C(CC[C@]5(C)C4C=C[C@]46OC[C@@]7(CCC(C)(C)CC74)[C@@H](O)C[C@]65C)C3(C)C)O[C@@H]2CO[C@@H]2O[C@H](CO)[C@@H](O)[C@H](O)[C@H]2O)[C@H](O)[C@H](O)[C@H]1O (some centres undefined) [Saikosaponin c]
NHEJ repair efficiency (log10) [1]: -0.0431
HR repair efficiency (log10) [2]: -0.104

O=c1ccc2ccc(O)cc2o1 [Umbelliferone]
NHEJ repair efficiency (log10) [1]: 0.115
HR repair efficiency (log10) [2]: 0.269

Oc1cc(O)c2c(c1)O[C@H](c1cc(O)c(O)c(O)c1)[C@H](O)C2 [(-)Epigallocatechin]
NHEJ repair efficiency (log10) [1]: -0.0905
HR repair efficiency (log10) [2]: -0.0527

C=CC(C)(C)c1cc(/C=C/C(=O)c2ccc(O)cc2)c(OC)cc1O [Licochalcone A]
NHEJ repair efficiency (log10) [1]: -0.106
HR repair efficiency (log10) [2]: 0.0473

O=C(/C=C/c1ccc(O)c(O)c1)OC1(C(=O)O)C[C@@H](O)C(O)[C@H](O)C1 (some centres undefined) [1-Caffeoylquinic Acid]
NHEJ repair efficiency (log10) [1]: -0.0477
HR repair efficiency (log10) [2]: 0.0171

C[C@@H]1O[C@@H](Oc2cc(O)c3c(=O)c(O[C@@H]4O[C@@H](C)[C@H](O)[C@@H](O)[C@H]4O)c(-c4ccc(O)cc4)oc3c2)[C@H](O)[C@H](O)[C@H]1O [Kaempferitrin]
NHEJ repair efficiency (log10) [1]: 0.0262
HR repair efficiency (log10) [2]: 0.0294

COC(=O)C1=CO[C@@H](O[C@@H]2O[C@H](CO[C@@H]3O[C@H](CO)[C@@H](O)[C@H](O)[C@H]3O)[C@@H](O)[C@H](O)[C@H]2O)[C@@H]2C(CO)=CC[C@H]12 [Genipin 1-Gentiobioside]
NHEJ repair efficiency (log10) [1]: 0.0417
HR repair efficiency (log10) [2]: 0.0278

CC(=O)O[C@@H]1CC[C@@]2(C)[C@@H](CC[C@]3(C)[C@@H]2C(=O)C=C2[C@@H]4[C@@H](C)[C@H](C)CC[C@]4(C)CC[C@]23C)[C@@]1(C)C(=O)O [3-Acetyl-11-Keto-Beta-Boswellic Acid]
NHEJ repair efficiency (log10) [1]: -0.179
HR repair efficiency (log10) [2]: -0.0515

CCCCCCCC/C=C\CCCCCCCC(=O)OCC(COC(=O)CCCCCCC/C=C\CCCCCCCC)OC(=O)CCCCCCC/C=C\CCCCCCCC [Glycerol Trioleate]
NHEJ repair efficiency (log10) [1]: -0.000616
HR repair efficiency (log10) [2]: 0.0182
